Assay outcomes from PubChem BioAssay.
The full list was thinned out, with hits kept by preference.
aSyn yeast rescue – inhibitors of alpha-synuclein toxicity in yeast | Potency, µM (top dose mostly 46.1 µM), actives largely listed as activators | AID 1347070 | S. cerevisiae alpha-synuclein toxicity rescue, BacTiter-Glo growth, 24 h | actives 0.02% (n = 94,000); active means well fitted activation curve with a large enough effect; further: 0% is about no effect
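Growth restoration measured by BacTiter-Glo luminescence after 24 hr at 30 deg C; alpha-synuclein yeast, raffinose-pregrown to mid-log, were added at OD600=0.02 in galactose medium onto pinned compounds.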
The depositor's hits bear a star; i = inactive. Potency means the concentration at half of the fitted maximal effect.

SMILES	aSyn yeast rescue
CC(C)c1ccc(Nc2c(-c3ccccc3O)nc3cnccn23)cc1	22.4µM*
COc1ccc(-c2onc(C)c2C)cc1S(=O)(=O)Nc1cccc(C#N)c1	i
COc1ccc(Nc2cc(C)c3cc(NC(=O)c4cc(OC)cc(OC)c4)ccc3n2)cc1	i
COc1ccc(CNC(=O)c2cc(-c3cccs3)nc3ccccc23)c(OC)c1	i
CC(=O)N1CCc2c(sc3c2c(=O)n(CCc2ccccc2)c(=O)n3Cc2ccc(F)cc2)C1	i
Cc1cc(C)c2nc(N(Cc3cccnc3)C(=O)c3cccs3)sc2c1	i
O=C(CN1C(=O)COc2ccc(S(=O)(=O)NC3CCCC3)cc21)Nc1ccc(Cl)cc1	i
O=C(O)CC1c2ccccc2CCN1C(=O)Nc1cc(Cl)ccc1Cl (stereo unspecified)	i
Cc1ccc2oc3c(c(=O)c2c1)C(c1cccc(O)c1)N(Cc1ccccc1Cl)C3=O (stereo unspecified)	i
O=C(Nc1ccc(S(=O)(=O)N2CCCCC2c2cccnc2)cc1)c1ccc(F)cc1 (stereo unspecified)	i
COc1cccc(CN(C(=O)c2oc3cc(C)ccc3c2C)C2CCS(=O)(=O)C2)c1 (stereo unspecified)	i
COc1ccc(-c2onc(C)c2C)cc1S(=O)(=O)N1CCc2ccccc21	i
Cc1cccc2sc(N(Cc3cccnc3)C(=O)Cc3ccccc3)nc12	10µM*
CCN1CCOC(=O)C1CC(=O)Nc1cc(C)cc(C)c1 (stereo unspecified)	i
CCOc1cc(-c2nc3c(c(CC)nn3-c3ccccc3)c3cc(OC)c(OC)cc23)ccc1O	i
CCOC(=O)Cc1ccc(NC(=O)NC(C)c2c(-n3cccc3)sc(C)c2C)cc1 (stereo unspecified)	i
COc1ccc(N(C(=O)/C=C\C(=O)Nc2ccc(Cl)cc2)C(C(=O)NCc2ccco2)c2ccc(C)cc2)cc1 (stereo unspecified)	i
O=C(C1COc2ccccc2O1)N(Cc1cccnc1)c1nc2c(Cl)cccc2s1 (stereo unspecified)	i
Cc1cc(C)c2nc(N(Cc3cccnc3)C(=O)Cc3ccccc3)sc2c1	12.6µM*
CCOc1ccc(N(C)S(=O)(=O)c2ccc3c(c2)CCCN3C(C)=O)cc1	i
COc1ccc(NC(=O)CSC2=Nc3ccccc3C3=NC(CCC(=O)NC4CCCCC4)C(=O)N23)cc1Cl (stereo unspecified)	i
COc1ccc(NC(=O)CSc2nc3ccccc3nc2N2CCC(C)CC2)cc1	i
